Screening results: PubChem, National Center for Advancing Translational Sciences (NCATS)
Pf growth 48h: Primary qHTS for delayed death inhibitors of the malarial parasite plastid, 48 hour incubation; P. falciparum luciferase growth in erythrocytes, 48 h; Potency, µM (titrated, usually from 28.7 µM), hits mostly inhibitors; actives 5.9% (n = 310,000)
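Parasite viability was followed by luminescence of a genomically integrated firefly luciferase. Cultures held 0.1% parasitemia at 2% hematocrit (final), incubated under 5% CO2 at 37 C.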
CHX counter: Cycloheximide Counterscreen for Small Molecule Inhibitors of Shiga Toxin; cell reporter, cycloheximide protein synthesis inhibition counterscreen; max response, %; actives 12% (n = 300,000); in the data active = max response mostly above about 13%, no sharp cut-off; inactive = mostly below about 14%; also: read at 38.3 µM for the half of the compounds with a filed dose
Pf growth 96h: Primary qHTS for delayed death inhibitors of the malarial parasite plastid, 96 hour incubation | P. falciparum luciferase reporter growth, 96 h | Potency, µM (top dose mostly 28.7 µM), most hits filed as inhibitors | actives 6.9% (n = 320,000)
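P. falciparum expressing integrated firefly luciferase grown in erythrocytes (2% hematocrit, 0.05% parasitemia final) with compounds for 96 hours at 37 C, 5% CO2. Growth inhibition read as loss of luminescence after adding luciferase detection reagent.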
Shiga toxin inh: A qHTS for Small Molecule Inhibitors of Shiga Toxin. Vero cells, Shiga toxin protein synthesis inhibition reporter. inhibition, % at 38.7 µM. actives 9.2% (n = 290,000); in the data active = inhibition mostly above about 28%, no sharp cut-off; inactive = mostly below about 43%
HCMV antiviral: qHTS Assay for inhibitors of the human cytomegalovirus (HCMV); HFF cells, HCMV-luciferase reporter, 72 h; hits give low values; activity change, negative = inhibition, % at 57.5 µM; actives 4.5% (n = 410,000); AID 1259415, 2018; in the data active = activity change below about -60%; inconclusive = no clear call, values can overlap the other calls; inactive = above about -39%
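Screen run at 2 compound doses on HFFs infected with reporter HCMV, MOI 1 PFU/cell. Luciferase activity from cell lysates at 72 h post infection gave inhibition relative to buffer-only and Salinomycin wells.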
HCV inh: qHTS Assay for Inhibitors of Hepatitis C Virus (HCV) | Huh7.5.1 HCVcc-Cre infection, luciferase reporter, 44 h | Potency, µM (highest dose often 41.8 µM), actives largely listed as inhibitors | actives 3.4% (n = 340,000)
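Seed cells (1,000/well) for 4 h; treat with compound and infect with HCVcc-Cre, moi about 0.5. Incubate 44 h, then detect luciferase activity.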
Numbers stand for hits; i = inactive; ? = inconclusive; nt = no result given; [ ] = dose if it differs, or a comment. An excerpt weighted towards active compounds, which were near 21% of everything screened. Unless noted, calls follow the shape of the dose curve; as a rule, active = well fitted inhibition curve with a large enough effect; inconclusive = small, poorly fitted or top-dose-only effect, or another doubt; inactive = no such curve, though single readings can be large or run the other way.

SMILES | Pf growth 48h | CHX counter | Pf growth 96h | Shiga toxin inh | HCMV antiviral | HCV inh
O=C(c1ccc2c(c1)CCO2)N1CC2ON=C(c3c(F)cccc3Cl)C2C1 (stereo unspecified) | nt | nt | nt | nt | i | nt
Cc1ccc(/C=N/N=C2\SCC(=O)N2CC2CC2)cc1 | i | i | i | i | i | i
CCCCn1c(O)c(C(CC)=NCc2cc(OC)cc(OC)c2)c(=O)[nH]c1=O | i | i | ? | i | i | 12.6µM
Cc1cc(-c2nnc(CCC(=O)N(C)Cc3cccc4ccccc34)o2)no1 | i | 20 | ? | 63 | i | i
COc1cccc(-c2nc(-c3ccccn3)no2)c1 | i | i | ? | i | -61.3 | ?
CCOP(=O)(OCC)C(NC(=O)NS(=O)(=O)c1ccc(C)cc1)c1ccccc1 (stereo unspecified) | i | i | i | i | i | i
Cc1ccc2nc(-c3ccc(-c4ccccn4)s3)cn2c1 | i | 45 | i | 69 | i | ?
C#CCOCCOCCOCCNc1nc(N2CCOCC2)nc(N2CCN(C(=O)[C@H](Cc3cc4ccccc4[nH]3)n3cc([C@@H](N)C(C)CC)nn3)CC2)n1 (stereo partly specified) | ? | i | 2.94µM | i | ? | i
O=C(CNC(=O)c1ccncc1)N/N=C/c1ccc(O)cc1O | i | i | ? | i | i | i
O=C(NN1CCN(Cc2ccccc2)CC1)c1ccc(N2CCOCC2)c([N+](=O)[O-])c1 | i | i | i | i | i | ?
CN(C(=O)CSc1nc2ccccc2n1CC(=O)N(C)C1CCCCC1)c1ccc(F)cc1 | nt | nt | nt | nt | i | nt
COc1cccc(C(N)c2nc(-c3cc(F)cc(F)c3)cs2)c1 (stereo unspecified) | nt | nt | nt | nt | i | nt
Cc1cc(C)n(-c2nc3sc4c(c3c(=O)[nH]2)CCCC4)n1 | ? | i | nt | i | nt | nt
O=C(Nc1cccnc1)c1ccc2c(c1)C(=O)N(Cc1cccnc1)C2=O | i | i | 9.3µM | i | i | i
O=C(O)CN1C(=O)/C(=C\c2cc(Br)ccc2OCc2ccc([N+](=O)[O-])cc2)SC1=S | i | i | ? | i | i | i
Cc1cccc(C)c1-n1ncc(C(=O)NC2CCCC2)c1C1CCN(C(=O)OC(C)(C)C)CC1 | nt | nt | nt | nt | i | nt
COc1cccc(-c2sc3ccc(OC)cc3c2-c2ccc(OC)cc2F)c1 | ? | nt | ? | nt | i | i
Cc1nn(C(C)C(=O)NC2CCCCC2)c(=O)c2c1sc1ccccc12 (stereo unspecified) | nt | nt | nt | nt | i | nt
O=C(CN1CCCC1)Nc1ccc([N+](=O)[O-])cc1 | i | i | i | i | i | i
COc1ccc(C(=O)COC(=O)CCNS(=O)(=O)c2ccccc2)c(OC)c1 | i | nt | i | nt | i | ?
N#CCc1cnc2ccccc2n1 | i | 18 | i | 69 | i | i
Cc1ccc(Nc2ccc(C(=O)NCCc3ccccc3)cn2)cc1 | ? | 12 | ? | i | i | i
CCOc1ccc2nc(SCC(=O)Nc3cccc(S(=O)(=O)NC4=NCCCCC4)c3)[nH]c2c1 | 12µM | i | ? | i | i | i
CCOc1ccc(CNC(=O)C2CCN(S(=O)(=O)c3cn(C)cn3)CC2)cc1 | nt | nt | nt | nt | i | nt
COc1ccc(NC(=O)CSc2ccccc2)c(OC)c1 | i | 43 | ? | 83 | i | i
SMILES | Pf growth 48h | CHX counter | Pf growth 96h | Shiga toxin inh | HCMV antiviral | HCV inh
COCCn1c(C)nnc1SCC(=O)NNC(=O)c1ccc(Br)cc1 | i | i | i | i | i | i
COc1ccc(/C=C2\SC(=O)N(CCc3nnc(N)s3)C2=O)cc1 | i | 53.2 | i | 103.6 | i | i
COc1ccc(CN2CCNC(=O)C2CC(=O)NCCc2nc(C)c(C)s2)cc1C (stereo unspecified) | i | i | i | i | i | i
O=C(Nc1ccc(Cl)cc1C(=O)Nc1ccc(Br)cn1)c1ccco1 | ? | i | nt | i | i | ?
CCOc1ccccc1N(C)S(=O)(=O)c1ccc2c(c1)N(C(C)=O)CCO2 | i | i | 1.85µM | i | i | i
Cn1nc(-c2ccccc2F)c2cc(C(=O)NCc3ccc(Cl)cc3)sc21 | nt | nt | nt | nt | -71 | nt
C[C@H](CO)N1C[C@H](C)[C@@H](CN(C)CC2CC2)Oc2c(NC(=O)C3CC3)cccc2C1=O | nt | nt | nt | nt | i | i[8.37 µM]
CC[C@@]12C(=O)N(c3cccc(Br)c3)C(=O)N1[C@H](c1ccc(F)cc1)[C@@H]1C(=O)N(C3CCCCC3)C(=O)[C@@H]12 | ? | nt | ? | nt | i | i
Cc1ccc(NC(=O)CCN2C(=O)c3cccc4cccc(c34)C2=O)cc1 | i | i | ? | i | ? | i
O=C(Nc1ccc2c(c1)OCCO2)C1CCCN1C(=O)Nc1ccc(F)cc1 (stereo unspecified) | i | 12 | i | i | i | i
COc1cc([C@@H]2C[C@H]3CN(c4ccccc4)C(=O)[C@]34CCCN24)cc(OC)c1OC | ? | i | i | i | ? | i
COc1nc2ccc(C)cc2cc1-c1noc(-c2cccnc2)n1 | i | i | nt | i | i | i
Brc1ccc(-c2csc(NC3=NCCCCC3)n2)cc1 | i | 24.4 | 13.1µM | i | i | i
CCc1ccc(C(=O)COC(=O)c2cccc(N3C(=O)c4c(C)nc5ccccc5c4C3=O)c2)cc1 | i | 56 | ? | 103 | i | i
O=C(COc1ccc(Cl)cc1)NCCc1csc(-c2cccc(F)c2)n1 | nt | nt | nt | nt | i | nt
O=C(NCCCN1CCCC1=O)Nc1ccc(Cl)cc1Cl | i | 16 | i | i | i | i
O=C(N/N=C/c1ccncc1)c1cc(-c2ccc(Br)s2)[nH]n1 | ? | 32 | 12µM | i | i | i
Cn1nc(C(C)(C)C)c([N+](=O)[O-])c1C(=O)Nc1cccc2ccccc12 | 11.7µM | i | 11.7µM | i | ? | i
COc1ccc(C(=O)n2cnc3ccccc32)cc1[N+](=O)[O-] | i | i | ? | i | i | i
O=C(C1CCCN(Cc2ccc(Br)cc2)C1)N1CCCCC1 (stereo unspecified) | i[0.00184 µM] | i | i | i | ? | 11µM
C/C(=N\NC(=O)COc1ccccc1-c1ccccc1)c1ccccn1 | 2.08µM | i | ? | i | -97.5 | 5.01µM
COc1ccccc1C(=O)NNC(=S)Nc1ccccc1 | i | i | i | i | i | i
CCN1CCN(CC(=O)Nc2ccc3c(c2)OCCO3)C(=O)C1=O | nt | i | i | i | i | i
CC(C)CCC(CCNCc1ccccn1)c1ccc(Cl)cc1 (stereo unspecified) | 3.29µM | i | 3.29µM | i | i | i
Cc1ccc(C(=O)CN2C(=O)C(C)Oc3ccccc32)cc1 (stereo unspecified) | i | 33 | i | i | i | ?
